Reference: PubChem BioAssay (EPA / NIEHS)
Results filed as inconclusive are left out. Active and inactive are the calls of the source. Rule for the calls, unless noted: active = hit-call score of the fitted dose curve at least 0.9, where 1 is the maximum; inactive = score below 0.9.

Tests used:
[1] = biological target: CCAAT/enhancer-binding protein beta (Homo sapiens) (UniProt P17676); test: ATG_C_EBP_CIS: Attagene CIS-FACTORIAL HepG2 Assay for human CCAAT/Enhancer Binding Protein (C/EBP) beta (AID 2282927); conditions: HepG2 Attagene cis-factorial transcription factor reporter; actives raise or lower the signal
Outline: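 RT-PCR/capillary electrophoresis fluorescence of reporter mRNA, 24 h post-dose, in HepG2 cells carrying transfected cis-promoter reporter units. Bidirectional curve fitting against DMSO baseline captures gain or loss of signal.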

[2] = ATG_CMV_CIS: Attagene CIS-FACTORIAL HepG2 Assay for human CMV (Internal Marker) (AID 2282928); conditions: HepG2 CMV promoter reporter, transcription factor profiling; actives raise or lower the signal;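 note: endpoint acts as a background internal control marker rather than a target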
Outline: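 Cell system: HepG2, transiently transfected multiple reporter units under cis promoters. Exposure: 24 h. Detection: RT-PCR, FAM labeling, HpaI digestion, capillary electrophoresis. Analysis: bidirectional, DMSO baseline.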

[3] = biological target: Aryl hydrocarbon receptor (Homo sapiens) (UniProt P35869); test: ATG_Ahr_CIS: Attagene CIS-FACTORIAL HepG2 Assay for human Aryl Hydrocarbon Receptor (Ahr) (AID 2282930); conditions: HepG2 AhR cis-factorial reporter transcription; actives raise or lower the signal
Outline: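 HepG2 cells transiently transfected with cis-element-driven multiplexed reporter transcription units; endogenous transcription factor activity measured as reporter mRNA 24 h after dosing. RT-PCR, 6-FAM labelling, HpaI digestion, capillary electrophoresis; bidirectional fitting versus DMSO baseline.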

[4] = biological target: Hypoxia-inducible factor 1-alpha (Homo sapiens) (UniProt Q16665); test: ATG_HIF1a_CIS: Attagene CIS-FACTORIAL HepG2 Assay for human Hypoxia Inducible Factor 1 (HIF1A) (AID 2282951); conditions: HepG2 Attagene cis-factorial HIF1a reporter transcription; actives raise or lower the signal
Outline: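 Activity is fitted in both directions relative to DMSO. Reporter transcripts are read by RT-PCR, fluorescent primer extension and capillary electrophoresis after 24 h chemical treatment. The cells are HepG2 carrying transiently transfected cis-element-driven reporter units responding to endogenous factors.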

[5] = biological target: Heat shock factor protein 1 (Homo sapiens) (UniProt Q00613); test: ATG_HSE_CIS: Attagene CIS-FACTORIAL HepG2 Assay for human Heat Shock Transcription Factor 1 (HSE) (AID 2282953); conditions: HepG2 HSE cis-reporter, Attagene RNA transcription; actives raise or lower the signal
Outline: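 Read-out: fluorescence of reporter-specific RT-PCR fragments separated by capillary electrophoresis. HepG2 carrying transfected cis-element reporter units; 24 h dosing; activity fitted in both directions relative to DMSO baseline.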

[6] = ATG_RORE_CIS: Attagene CIS-FACTORIAL HepG2 Assay for human RAR-related Orphan Receptor Element (RORE) (AID 2282959); conditions: HepG2 Attagene cis-factorial RORE reporter, mRNA; actives raise or lower the signal
Outline: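 RORE reporter transcripts reflecting endogenous factor activity were read after 24 h compound exposure of transfected HepG2 cells, using reverse transcription, PCR, fluorescent labelling and capillary electrophoresis sizing. Gain or loss fitted against DMSO.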

[7] = ATG_TA_CIS: Attagene CIS-FACTORIAL HepG2 Assay for human TA Basal Promoter (AID 2282964); conditions: HepG2 Attagene CIS-factorial TA basal promoter reporter; actives raise or lower the signal
Outline: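 Transfected HepG2, 24 h compound exposure; RNA → RT-PCR → FAM primer extension → HpaI cut → CE fluorescence. Gain/loss-of-signal fitted against DMSO negative control. Background-control readout.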

[8] = ATG_TCF_b_cat_CIS: Attagene CIS-FACTORIAL HepG2 Assay for human T-Cell-Factor with beta-catenin (TCF/b-cat) (AID 2282965); conditions: HepG2 TCF/beta-catenin cis-reporter transcription, actives raise or lower the signal
Outline: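 HepG2 cells transiently transfected with multiple cis-promoter-regulated reporter transcription units, so endogenous transcription factor activity is measured. Reporter mRNA read 24 hours after dosing by RT-PCR, fluorescent labelling and capillary electrophoresis; bidirectional fitting against DMSO.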

[9] = ATG_TAL_CIS: Attagene CIS-FACTORIAL HepG2 Assay for human TAL Basal Promoter (AID 2282966); conditions: HepG2 Attagene cis-factorial TAL promoter reporter; actives raise or lower the signal;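 note: background control endpoint measuring basal TAL promoter reporter mRNA not a specific factor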
Outline: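 HepG2 cells transiently transfected with multiplexed cis-promoter reporter units, dosed 24 h. Reporter mRNA quantified by RT-PCR, 6-FAM labelling, HpaI digestion and capillary electrophoresis; TAL basal promoter serves as background control, fitted bidirectionally versus DMSO.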

[10] = ATG_TGFb_CIS: Attagene CIS-FACTORIAL HepG2 Assay for human Transforming Growth Factor (TGF) (AID 2282967); conditions: HepG2 Attagene CIS TGFb reporter, mRNA transcription; actives raise or lower the signal
Outline: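 Readout: fluorescently labeled reporter cDNA fragments resolved by capillary electrophoresis after RT-PCR. Transfected HepG2 cells dosed for 24 h; endogenous TF activity at TGFB1-linked cis element; gain or loss fitted relative to DMSO.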

[11] = ATG_VDRE_CIS: Attagene CIS-FACTORIAL HepG2 Assay for human Vitamin D Receptor Element (VDRE) (AID 2282968); conditions: HepG2 VDRE cis-reporter transcription, actives raise or lower the signal
Outline: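 HepG2 cells transiently transfected with cis-element reporter units, dosed 24 h; reporter mRNA measured by RT-PCR, 6-FAM labeling, HpaI digestion and capillary electrophoresis. Activity fitted bidirectionally against DMSO baseline.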

[12] = ATG_M_32_TRANS: Attagene TRANS-FACTORIAL HepG2 Assay for M32 Transcription Factor (Internal Marker) (AID 2282984; active = hit-call score of the fitted dose curve at least 0.9, where 1 is the maximum;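 note: transcript level of a background control reporter unit measured by RT-PCR and capillary electrophoresis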); conditions: HepG2 Attagene TRANS M32 internal marker reporter
Outline: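 HepG2 cells transiently transfected with multiple GAL4-UAS reporter transcription units, dosed for 24 hours; reporter mRNA quantified by RT-PCR, 6-FAM primer extension, HpaI digestion and capillary electrophoresis. Gain-of-signal fitted versus DMSO baseline; internal background-control marker.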

[13] = biological target: Transcriptional activator Myb (Homo sapiens) (UniProt P10242); test: ATG_Myb_CIS: Attagene CIS-FACTORIAL HepG2 Assay for human Myeloblastosis (Myb) Proto-Oncogene Transcription Factor (AID 2282986); conditions: HepG2 Attagene CIS-FACTORIAL Myb reporter transcription; actives raise or lower the signal
Outline: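 Reporter mRNA is quantified by RT-PCR and capillary electrophoresis 24 h after dosing HepG2 cells transfected with cis-regulated reporter units, which track endogenous transcription factor activity. Gain and loss of signal are fitted versus DMSO baseline.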

[14] = biological target: Myc proto-oncogene protein (Homo sapiens) (UniProt P01106); test: ATG_Myc_CIS: Attagene CIS-FACTORIAL HepG2 Assay for human Myelocytomatosis (Myc) Proto-Oncogene Transcription Factor (AID 2282990); conditions: HepG2, Attagene cis-reporter transcription factor activity; actives raise or lower the signal
Outline: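 HepG2 cells transiently transfected with multiple cis-promoter-driven reporter transcription units, so endogenous TF activity is read. After 24 h compound exposure, reporter mRNA was quantified by RT-PCR, 6-FAM labelling, HpaI digestion and capillary electrophoresis; bidirectional fit versus DMSO.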

[15] = ATG_NRF2_ARE_CIS: Attagene CIS-FACTORIAL HepG2 Assay for human Nuclear Factor Erythroid 2 Related Factor 2 (NFR2) response to Antioxidant Response Elements (ARE) (AID 2282992); conditions: HepG2 Attagene ARE/NRF2 reporter, transcription factor activity; actives raise or lower the signal;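 for AC50: reporter mRNA level measured by RT-PCR and capillary electrophoresis fluorescence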
Outline: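 Cis-factorial assay: transfected HepG2 reporter library, 24 h dosing, mRNA readout via RT-PCR/CE; DMSO-referenced bidirectional analysis.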

[16] = ATG_Oct_MLP_CIS: Attagene CIS-FACTORIAL HepG2 Assay for human Octamer-Binding Transcription Factor (Oct) (AID 2282993); conditions: HepG2 Attagene cis-factorial Oct reporter, mRNA; actives raise or lower the signal
Outline: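 Read-out: reporter mRNA via RT-PCR plus capillary electrophoresis of 6-FAM-labelled fragments. Transiently transfected HepG2, 24 h exposure, endogenous TF activity on cis elements. Gain or loss of signal fitted relative to DMSO.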

[17] = biological target: Cellular tumor antigen p53 (Homo sapiens) (UniProt P04637); test: ATG_p53_CIS: Attagene CIS-FACTORIAL HepG2 Assay for human p53 Transcription Factor (AID 2282994); conditions: HepG2 p53 cis-element reporter, Attagene mRNA; actives raise or lower the signal
Outline: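 Using HepG2 hepatoma cells carrying cis-acting multiplexed reporters, mRNA induction is detected after a 24 h exposure. Gain- and loss-of-signal responses are fitted relative to DMSO-treated cells.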

[18] = ATG_XTT_Cytotoxicity: Cytotoxicity Assessment in the Attagene TRANS-FACTORIAL HepG2 Assay (AID 2283584; active = hit-call score of the fitted dose curve at least 0.9, where 1 is the maximum;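 for AC50: XTT signal for cell number as viability in transfected HepG2 cells; cells exposed to compound for 24 h before reading; active means loss of viability signal versus DMSO baseline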)
Outline: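 HepG2 cells transiently transfected with GAL4-UAS multiple reporter units, dosed 24 h; cytotoxicity read by XTT as loss of signal versus DMSO baseline.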

[19] = biological target: Hepatocyte nuclear factor 6 (Homo sapiens) (UniProt Q9UBC0); test: ATG_HNF6_CIS: Attagene CIS-FACTORIAL HepG2 Assay for human Hepatocyte Nuclear Factor 6 (HNF6) (AID 2282952); conditions: HepG2 Attagene cis-factorial HNF6 reporter transcription; actives raise or lower the signal
Outline: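 HepG2 cells transiently transfected with cis-element-driven multiplexed reporter units measuring endogenous transcription factor activity. After 24 h exposure, reporter mRNA quantified by RT-PCR, FAM-labelled fragments and capillary electrophoresis; bidirectional fitting versus DMSO.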

[20] = ATG_NF_kB_CIS: Attagene CIS-FACTORIAL HepG2 Assay for human Nuclear Factor Kappa B (NF-kB) (AID 2282991); conditions: HepG2 Attagene cis-factorial NF-kB reporter mRNA; actives raise or lower the signal
Outline: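 Readout is reporter transcript level, gain or loss versus DMSO, measured 24 h post-dose via RT-PCR, fluorescent labelling and capillary electrophoresis. Human HepG2 liver cells carried transiently transfected CIS reporter constructs reflecting endogenous factors.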

Measured: AC50

Chain of Hepatocyte nuclear factor 6 (Homo sapiens) (Q9UBC0 whole entry, looked up, the tested form may be a part): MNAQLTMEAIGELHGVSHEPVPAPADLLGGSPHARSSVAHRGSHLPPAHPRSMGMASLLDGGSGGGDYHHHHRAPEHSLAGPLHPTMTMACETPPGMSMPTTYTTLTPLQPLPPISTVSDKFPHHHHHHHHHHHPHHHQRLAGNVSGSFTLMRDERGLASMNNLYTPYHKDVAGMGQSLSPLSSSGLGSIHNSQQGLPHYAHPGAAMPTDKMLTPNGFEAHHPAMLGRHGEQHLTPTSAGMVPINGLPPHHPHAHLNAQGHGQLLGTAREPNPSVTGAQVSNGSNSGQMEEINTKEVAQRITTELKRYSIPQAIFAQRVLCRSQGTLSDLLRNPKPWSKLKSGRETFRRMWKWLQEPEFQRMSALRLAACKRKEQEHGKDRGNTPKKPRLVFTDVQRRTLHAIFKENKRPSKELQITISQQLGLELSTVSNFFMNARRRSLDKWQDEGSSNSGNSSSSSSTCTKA
Chain of CCAAT/enhancer-binding protein beta (Homo sapiens) (P17676 whole entry, looked up): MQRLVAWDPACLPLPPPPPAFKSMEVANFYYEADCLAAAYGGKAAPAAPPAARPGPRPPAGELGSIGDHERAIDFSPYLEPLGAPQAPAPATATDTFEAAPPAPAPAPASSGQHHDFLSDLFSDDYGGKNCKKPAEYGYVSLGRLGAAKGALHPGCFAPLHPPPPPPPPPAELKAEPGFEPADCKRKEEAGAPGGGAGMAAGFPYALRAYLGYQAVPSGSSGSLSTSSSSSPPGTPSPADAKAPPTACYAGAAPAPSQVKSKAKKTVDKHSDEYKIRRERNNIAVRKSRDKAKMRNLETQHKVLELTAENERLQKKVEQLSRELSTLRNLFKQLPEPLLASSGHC
Chain of Heat shock factor protein 1 (Homo sapiens) (Q00613 whole entry, looked up, the tested form may be a part): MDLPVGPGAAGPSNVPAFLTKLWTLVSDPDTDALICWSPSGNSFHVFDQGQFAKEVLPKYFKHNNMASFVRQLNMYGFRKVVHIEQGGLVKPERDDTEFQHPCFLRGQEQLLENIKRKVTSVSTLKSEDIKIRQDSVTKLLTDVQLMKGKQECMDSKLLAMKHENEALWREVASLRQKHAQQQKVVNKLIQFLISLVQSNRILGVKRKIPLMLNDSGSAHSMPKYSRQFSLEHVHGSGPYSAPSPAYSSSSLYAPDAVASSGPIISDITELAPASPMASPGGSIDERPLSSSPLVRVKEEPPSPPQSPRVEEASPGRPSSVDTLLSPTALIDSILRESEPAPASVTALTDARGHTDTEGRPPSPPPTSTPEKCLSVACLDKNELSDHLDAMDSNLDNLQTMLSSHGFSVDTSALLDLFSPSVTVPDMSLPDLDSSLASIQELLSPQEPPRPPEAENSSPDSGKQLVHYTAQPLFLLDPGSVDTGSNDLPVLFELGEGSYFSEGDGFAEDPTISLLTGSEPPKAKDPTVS
Chain of Myc proto-oncogene protein (Homo sapiens) (P01106 whole entry, looked up): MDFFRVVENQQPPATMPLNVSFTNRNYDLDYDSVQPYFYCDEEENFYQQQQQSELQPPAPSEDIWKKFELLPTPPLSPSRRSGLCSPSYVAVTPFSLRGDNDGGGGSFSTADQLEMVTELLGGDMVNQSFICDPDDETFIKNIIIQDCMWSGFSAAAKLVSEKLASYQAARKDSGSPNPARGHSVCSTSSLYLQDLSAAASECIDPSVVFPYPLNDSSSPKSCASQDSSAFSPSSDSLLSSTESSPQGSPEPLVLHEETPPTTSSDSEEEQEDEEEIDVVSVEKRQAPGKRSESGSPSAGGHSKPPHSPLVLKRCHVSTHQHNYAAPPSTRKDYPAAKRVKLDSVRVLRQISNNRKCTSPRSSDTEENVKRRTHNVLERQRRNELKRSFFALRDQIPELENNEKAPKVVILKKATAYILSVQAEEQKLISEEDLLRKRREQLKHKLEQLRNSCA
Chain of Aryl hydrocarbon receptor (Homo sapiens) (P35869 whole entry, looked up): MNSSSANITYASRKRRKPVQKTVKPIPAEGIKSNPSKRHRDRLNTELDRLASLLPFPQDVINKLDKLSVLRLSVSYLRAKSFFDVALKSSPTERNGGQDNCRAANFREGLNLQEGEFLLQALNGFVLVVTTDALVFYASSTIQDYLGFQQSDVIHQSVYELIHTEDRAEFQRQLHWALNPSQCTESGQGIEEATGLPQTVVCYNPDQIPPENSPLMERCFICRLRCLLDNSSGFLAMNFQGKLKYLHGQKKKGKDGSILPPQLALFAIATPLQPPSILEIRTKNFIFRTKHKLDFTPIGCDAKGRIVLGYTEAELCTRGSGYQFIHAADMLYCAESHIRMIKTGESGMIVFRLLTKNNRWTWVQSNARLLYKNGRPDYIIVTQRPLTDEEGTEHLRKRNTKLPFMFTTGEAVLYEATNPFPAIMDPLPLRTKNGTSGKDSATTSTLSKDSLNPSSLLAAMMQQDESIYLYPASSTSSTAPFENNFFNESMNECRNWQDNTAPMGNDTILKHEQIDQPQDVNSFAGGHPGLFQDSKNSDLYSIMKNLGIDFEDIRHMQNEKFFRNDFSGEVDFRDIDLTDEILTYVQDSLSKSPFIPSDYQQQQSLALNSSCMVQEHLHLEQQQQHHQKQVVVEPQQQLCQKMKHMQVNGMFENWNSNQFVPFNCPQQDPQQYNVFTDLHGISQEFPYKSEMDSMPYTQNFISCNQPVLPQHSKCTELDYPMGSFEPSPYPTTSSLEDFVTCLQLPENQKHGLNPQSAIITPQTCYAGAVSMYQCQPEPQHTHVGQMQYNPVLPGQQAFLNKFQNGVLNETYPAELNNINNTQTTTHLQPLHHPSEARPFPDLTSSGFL
Chain of Cellular tumor antigen p53 (Homo sapiens) (P04637 whole entry, looked up): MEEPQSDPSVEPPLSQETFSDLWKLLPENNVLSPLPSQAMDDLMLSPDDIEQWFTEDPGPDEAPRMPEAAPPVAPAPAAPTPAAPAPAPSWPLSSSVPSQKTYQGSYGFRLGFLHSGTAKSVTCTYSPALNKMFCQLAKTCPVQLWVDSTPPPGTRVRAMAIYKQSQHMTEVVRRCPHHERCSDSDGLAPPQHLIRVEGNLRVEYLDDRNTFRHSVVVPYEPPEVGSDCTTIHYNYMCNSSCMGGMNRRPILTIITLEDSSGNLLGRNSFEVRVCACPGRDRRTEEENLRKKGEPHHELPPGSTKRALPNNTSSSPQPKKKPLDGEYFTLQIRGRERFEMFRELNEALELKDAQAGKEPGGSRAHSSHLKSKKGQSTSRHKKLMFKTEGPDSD
Chain of Hypoxia-inducible factor 1-alpha (Homo sapiens) (Q16665 whole entry, looked up): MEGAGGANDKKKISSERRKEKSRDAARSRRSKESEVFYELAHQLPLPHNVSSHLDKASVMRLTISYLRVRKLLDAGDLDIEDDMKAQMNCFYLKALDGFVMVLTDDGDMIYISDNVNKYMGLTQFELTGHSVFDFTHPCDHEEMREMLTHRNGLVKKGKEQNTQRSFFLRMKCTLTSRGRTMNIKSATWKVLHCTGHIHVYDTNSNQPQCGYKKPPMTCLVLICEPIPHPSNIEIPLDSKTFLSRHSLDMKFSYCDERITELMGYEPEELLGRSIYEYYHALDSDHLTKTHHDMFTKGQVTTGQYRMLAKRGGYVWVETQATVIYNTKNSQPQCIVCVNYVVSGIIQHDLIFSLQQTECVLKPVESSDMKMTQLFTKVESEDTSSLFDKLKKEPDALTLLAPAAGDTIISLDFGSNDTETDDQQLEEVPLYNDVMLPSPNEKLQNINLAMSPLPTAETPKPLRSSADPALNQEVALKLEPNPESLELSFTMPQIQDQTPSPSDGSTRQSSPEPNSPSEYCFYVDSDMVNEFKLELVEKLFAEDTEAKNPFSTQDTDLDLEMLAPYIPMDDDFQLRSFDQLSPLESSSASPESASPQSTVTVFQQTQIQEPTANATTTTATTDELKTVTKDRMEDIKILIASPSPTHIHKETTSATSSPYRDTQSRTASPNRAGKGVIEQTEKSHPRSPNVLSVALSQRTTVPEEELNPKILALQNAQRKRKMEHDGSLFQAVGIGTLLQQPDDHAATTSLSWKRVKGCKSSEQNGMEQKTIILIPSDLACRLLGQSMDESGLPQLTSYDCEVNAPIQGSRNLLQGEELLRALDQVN
Chain of Transcriptional activator Myb (Homo sapiens) (P10242 whole entry, looked up): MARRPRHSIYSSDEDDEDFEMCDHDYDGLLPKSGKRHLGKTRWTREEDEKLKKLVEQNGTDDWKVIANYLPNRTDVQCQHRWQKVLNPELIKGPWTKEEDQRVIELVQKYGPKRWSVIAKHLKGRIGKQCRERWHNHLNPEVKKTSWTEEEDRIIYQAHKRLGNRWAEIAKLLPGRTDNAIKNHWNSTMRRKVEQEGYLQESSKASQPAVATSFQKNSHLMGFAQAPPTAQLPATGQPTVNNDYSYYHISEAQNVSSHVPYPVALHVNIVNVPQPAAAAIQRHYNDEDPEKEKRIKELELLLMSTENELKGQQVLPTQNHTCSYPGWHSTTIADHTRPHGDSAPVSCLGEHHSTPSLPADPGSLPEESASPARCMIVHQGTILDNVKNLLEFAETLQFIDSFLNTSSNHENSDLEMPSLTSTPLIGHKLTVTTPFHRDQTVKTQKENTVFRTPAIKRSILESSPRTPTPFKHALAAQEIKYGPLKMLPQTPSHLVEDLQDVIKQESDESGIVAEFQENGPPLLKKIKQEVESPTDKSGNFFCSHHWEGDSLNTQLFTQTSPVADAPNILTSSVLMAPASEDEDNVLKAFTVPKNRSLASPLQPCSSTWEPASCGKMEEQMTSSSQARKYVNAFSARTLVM

BrCBr
not listed: [19] | [20]
inactive: all other assays above

N#CCCCCC#N
not listed: [9] | [12] | [20]
inactive: all other assays above

CN(C)N
not listed: [20]
inactive: all other assays above

COc1ncc(F)c2nc(S(=O)(=O)Nc3c(F)cccc3F)nn12
not listed: [11] | [12] | [17]
inactive: all other assays above

CC(C)(O)C#N
not listed: [20]
inactive: all other assays above

CCOP(O)OCC
not listed: [17] | [19]
inactive: all other assays above

COc1ccc(CO)cc1
not listed: [20]
inactive: all other assays above

CCC(=O)c1ccc(Cl)cc1
not listed: [17]
inactive: all other assays above

O=[N+]([O-])O.O=[N+]([O-])O.[Cd]
active: [1] 1.83 µM | [2] 0.873 µM | [5] 1.42 µM | [14] 0.962 µM | [15] 4.12 µM | [16] 1.16 µM | [18] 12.3 µM
not listed: [6] | [11] | [17] | [20]
inactive: all other assays above

C#CC1(O)CCCCC1
not listed: [9] | [11]
inactive: all other assays above

CNC(=N[N+](=O)[O-])NCC1CCOC1 (configuration not stated)
inactive: all assays above

Oc1cc(Cl)ccc1Cl
not listed: [9]
inactive: all other assays above

O=c1[nH]c(Cl)c(Cl)cc1Cl
active: [3] 13.8 µM | [4] 59.5 µM | [15] 76.3 µM
not listed: [20]
inactive: all other assays above

CC(C)c1ccc(O)cc1
active: [2] 40.2 µM | [8] 131 µM | [15] 49.6 µM
not listed: [3] | [9] | [12] | [18] | [19]
inactive: all other assays above

Nc1ccc(Cl)c(Cl)c1
not listed: [18]
inactive: all other assays above
